# Measurements reported in PubChem BioAssay AID2685 (National Center for Advancing Translational Sciences (NCATS), 2010).
# The campaign covered roughly 320,000 compounds. About 2,100 (0.66%) were called active. Inconclusive results (about 53%) are left out. Calls come from the whole dose curve; as a rule, active = well fitted inhibition curve with a large enough effect in the signal ratio, with a control signal flat (not every such curve was filed as active); inconclusive = small, poorly fitted or top-dose-only effect, or effect the other way, or a change in a side signal; inactive = flat fitted curve, though single readings scatter; the % refers to the signal ratio. For the sample, actives were picked, then their nearest neighbours and some compounds at random.
# Assay: qHTS Assay for Lipid Storage Modulators in Drosophila S3 Cells;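 for cell number change: cells counted by Cell Tracker Red CMTPX staining in the red channel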
# Conditions: BODIPY lipid droplet fluorescence, 18-24 h, cells fed with added oleic acid; cell number change: measured here: cell count max response; series mostly up to 46.1 µM
# Text: NIH Molecular Libraries Probe Production Centers Network [MLPCN] NIH Chemical Genomics Center [NCGC] MLPCN Grant: 1 R03 MH085686-01 Assay Submitter (PI): Beller, Mathias; Max-Planck-Institut fur Biophysikalische Chemie NCGC Assay Overview: Storing lipids as a reservoir for energy or the anabolism of elementary metabolites is a common feature of probably all cells and is conserved from bacteria to humans. The universal cellular lipid storage organelle is the so-called lipid storage droplet (LD). Although ubiquitous, LDs share a simple structure composed of a hydrophobic core that harbors the storage lipids, which is shielded by a droplet-specific phospholipid monolayer to which proteins are attached. The current model of LD biogenesis involves an incorporation of the lipid core into the membrane leaflets of the endoplasmic reticulum (ER) followed by a subsequent budding-like maturation of a LD, which ultimately pinches off. Once released, LD volume can increase by localized lipogenesis or fusion of existing droplet. Storage lipids are re-mobilized enzymatically by lipase activity. Lipase regulation in the adipocyte is heavily studied and involves multiple components including catecholamine signaling, the LD-associated proteins Perilipin and comparative gene identification (CGI-58) and at least two lipases named hormone sensitive lipase (HSL) and adipocyte triglyceride lipase (ATGL). LD regulation outside of the adipocyte is poorly understood and only few components are known. However, there is an urgent need to learn more about ectopic fat depots as mislocalized storage of lipids, for example in the liver or muscle, is an eminent health problem associated with insulin resistance or the metabolic syndrome. We developed a laser-scanning cytometer assay to enable 1,536-well screening and combined the results of the small molecules screen with an RNAi database based on lipid storage.
# Triacsin C (Sigma-Aldrich T-4540), an inhibitor of long-chain fatty acyl CoA synthetase that blocks synthesis of triglycerides, was used as a positive control for lipid under-storage. A total of 23 nL of compound solution of different concentrations were transferred to the assay plates using a Kalypsys pin tool equipped with a 1,536-pin array containing 10-nL slotted pins (FP1S10, 0.457-mm diameter, 50.8 mm long; V&P Scientific). One microliter of oleic acid (400 uM) was added, and the plate was lidded with stainless steel rubber gasket lined lids containing pinholes. […] Fluorescence was detected by excitation of the fluorophores with a 488-nm laser on an Acumen Explorer (TTP Lab Tech). The total intensity in channel 2 (500-530 nm) reflected lipid droplet accumulation. Cells were detected using channel 3 (575-640 nm) with 5-um width and 100-um depth filters. The ratio of the number of objects in PMT channel 2 over the number of objects in PMT channel 3 was also calculated. Percent activity was computed relative to an internal control (100% inhibited lipid droplet deposition due to the presence of 20 uM Triacsin C), which was added to 32 wells/plate.
# Potency is the fitted concentration of half-maximal effect.
Structure (SMILES),Potency,cell number change [%],outcome
CCOc1ccccc1/C=N/n1nnnc1N,inactive,-5.74,–
CCS(=O)(=O)CCSc1nc(C)cc(C)c1C#N,inactive,5.68,–
O=C(Nc1c2c(nn1-c1ccc(F)cc1)CS(=O)(=O)C2)c1ccc(S(=O)(=O)N2CCOCC2)cc1,inactive,-2.12,–
O=C(CSc1nnc(-c2ccccc2)o1)NC1CC1,inactive,-4.73,–
N#Cc1ccsc1NC(=O)CN(Cc1ccccc1)Cc1ccccc1,inactive,-9.01,–
O=C(NCc1ccccn1)Nc1cc(Cl)cc(Cl)c1,inactive,7.72,–
COc1cc(C(=O)NCc2nnc(SCC(=O)Nc3cccc(C(F)(F)F)c3)o2)cc(OC)c1OC,9.2 µM (active),-27.5,–
O=C(/C=C/c1ccco1)N(Cc1ccccc1F)C1CCS(=O)(=O)C1 (centres undefined),inactive,19.4,–
CC(=O)c1ccc(NC(=O)CCNC(=O)c2ccccc2Cl)cc1,inactive,–,–
N=c1c(C(=O)NCc2ccccc2)cc2c(=O)n3ccccc3nc2n1CCCN1CCOCC1,inactive,-5.03,–
CCCn1c(C(O)c2ccc(OC)cc2)nc2ccccc21 (centres undefined),inactive,0.04,–
Fc1ccc(-c2ccc(/C=N/n3cnnc3)o2)cc1,10.3 µM (active),-15.7,–
Cc1nnc(NC(=O)Cn2nc(C)c3ccccc3c2=O)s1,inactive,9.11,–
O=C(NCC1CCCCC1)c1ccccc1[N+](=O)[O-],inactive,5.77,–
Cc1cc(NC(=O)COc2ccc3oc4ccccc4c3c2)no1,inactive,-12.8,–
CN1CCN(NC(=S)Nc2ccccc2)CC1,inactive,5.3,–
COc1cc(-c2nc(CCNC(=O)c3ccco3)cs2)cc(OC)c1OC,18.4 µM (active),-3.07,–
CCOc1cc(C2C(C#N)=C(N)SC(N)=C2C#N)ccc1OCCN1CCOCC1,inactive,–,–
O=C1CSC(c2ccccc2)N1CC(O)c1ccc([N+](=O)[O-])cc1 (centres undefined),inactive,14,–
CCCCn1c(CN2CCN(c3ccccc3)CC2)nc2c1c(=O)n(C)c(=O)n2C,20.6 µM (active),-29.7,–
COc1ccc(C(=O)NCc2nnc(SCC(=O)N3CCCC3)o2)cc1,inactive,–,–
Cn1c(=O)n(C)c2cc(NC(=O)c3ccc(F)cc3)ccc21,inactive,-7.46,–
O=C(CNS(=O)(=O)c1ccccc1)OCC(=O)c1ccc(F)cc1,inactive,14.3,–

Structure (SMILES),Potency,cell number change [%],outcome
CC(NC(=O)c1ccccc1F)c1nnc(SCC(=O)N2CCN(c3ccccc3)CC2)n1C (centres undefined),0.82 µM (active),-26.5,–
O=C(CSc1n[nH]c(-c2cc(Cl)ccc2Cl)n1)NCCN1C(=O)CSC1=O,18.4 µM (active),-24.6,–
CNC(=O)C1CCC(=O)N1Cc1ccccc1Cl (centres undefined),29.1 µM (active),-10.4,–
CC(C)(Oc1ccc(CCNC(=O)c2ccc(-c3ccccc3)o2)cc1)C(=O)O,inactive,7.48,–
O=C(CCc1nnc2n(Cc3ccc(Cl)cc3)c(=O)c3ccccc3n12)N1CCN(c2ccccn2)CC1,inactive,-18.3,–
Cc1cc(C)n(-c2ccc(C(=O)NCc3ccc4c(c3)OCO4)cc2)n1,inactive,-26,–
CN(C)S(=O)(=O)N1CCN(C(=O)c2ccccc2Cl)CC1,inactive,–,–
O=C(CC1C(=O)NCCN1Cc1c(F)cccc1Cl)NCCCn1ccnc1 (centres undefined),inactive,8.35,–
Cc1ccc(C)c(N(CC(=O)NC2CCCCC2)C(=O)c2csnn2)c1,inactive,7.08,–
O=C(O)c1cc2ncc(-c3[nH]ncc3[N+](=O)[O-])cn2n1,inactive,25.8,–
O=C(CN1C(=O)C(=O)N(C2CCCC2)C1=O)NCCc1ccc(Cl)cc1Cl,4.11 µM (active),-0.378,–
c1ccc(CSc2nnc(-c3ccco3)o2)cc1,inactive,29.7,–
CCOc1ccc(/C=C/c2nc(C#N)c(NCCCN(C)C)o2)cc1,inactive,-6.82,–
Cc1cccc(-n2ncc3c(=O)[nH]c(SCC(=O)NCCC4=CCCCC4)nc32)c1,inactive,-11,–
Cc1cc(C)cc(Nc2cnn(C34CC5CC(CC(CC(=O)O)(C5)C3)C4)c(=O)c2Cl)c1,18.4 µM (active),-2.34,–
O=C1CC(c2ccccc2)CC(=NCCO)/C1=C(\O)CCCN1C(=O)c2ccccc2C1=O (centres undefined),inactive,-9.46,–
Cc1cc(-c2ccc(S(=O)(=O)N3CCN(c4ccc(F)cc4)CC3)s2)on1,inactive,5.9,–
C=CCNC(=S)N1CCN(CCN=CC2=C(O)CC(c3cccs3)CC2=O)CC1 (centres undefined),inactive,17.2,–
CCCCCC(=O)N1CCN(CCN=CC2=C(O)CC(c3cccs3)CC2=O)CC1 (centres undefined),inactive,0.809,–
Cc1ccc(C)c(NC(=O)c2cc[n+](C)cc2)c1,inactive,-24.7,–
Cc1cc(C)n2nc(C(=O)OCC(=O)Nc3ccc(F)cc3F)nc2n1,inactive,11.7,–
COc1ccc(CC(=O)N/N=C(\C)CC(=O)Nc2ccc3c(c2)OCCO3)cc1OC,inactive,-9.52,–
c1ccc(CNc2ccc(CNc3ncn[nH]3)cc2)cc1,inactive,13.8,–

Structure (SMILES),Potency,cell number change [%],outcome
CCN1CCN(Cc2c(C)[nH]c3ccc(OC)cc3c2=O)CC1,inactive,9.98,–
CC1CCN(C2(O)C(=O)Nc3ccc([N+](=O)[O-])cc32)CC1 (centres undefined),inactive,-1.63,–
CCN(Cc1ccccc1)Cc1cccc([N+](=O)[O-])c1,inactive,–,–
COc1ccc(/C=N/NC(=O)c2cccc(Br)c2)cc1CSc1ccccn1,inactive,25.3,–
COC(=O)c1sc(=S)n(-c2cccc(Cl)c2)c1N,inactive,-15.4,–
Cc1cc(C(=O)CCC(=O)Nc2ncccc2O)c(C)s1,inactive,23.7,–
CCCCNC(=O)C1CCN(S(=O)(=O)c2cnc[nH]2)CC1,18.4 µM (active),-1.76,–
COc1cc2c(cc1NC(=O)c1cccnc1)CCCC2,inactive,-6.97,–
COc1ccc(OC)c(CCNC(=O)Cn2cccc2C(=O)c2ccccc2)c1,inactive,–,–
O=C(Nc1ccccc1F)C1COc2ccccc2O1 (centres undefined),inactive,–,–
O=C(O)CC(NC(=O)c1ccco1)c1ccco1 (centres undefined),inactive,3.18,–
CC(C)(C)C(=O)c1sc2nc(-c3cccs3)cc(C(F)(F)F)c2c1N,inactive,-8.91,–
O=S(=O)(Nc1ccc(Cl)cn1)c1ccccc1,inactive,14.4,–
CC(=O)c1cc(C(=O)Nc2ccc3ccccc3c2)c(C)o1,inactive,16,–
CC(C)NC(=O)CN(Cc1ccccc1)S(=O)(=O)c1ccccc1,inactive,1.76,–
Cc1ccc(C(=O)NCc2ccco2)cc1S(=O)(=O)N1CCCC1,inactive,15,–
O=C1CCCC(=O)N1c1ccc(N2CCN(c3ccccc3)CC2)c([N+](=O)[O-])c1,inactive,-1.18,–
CCCCN1C(=O)C(=O)N(CC(=O)Nc2cc(OCC)c(N3CCOCC3)cc2OCC)C1=O,inactive,-17.5,–
NC(=O)C1CCN(c2ccc(C(F)(F)F)cc2[N+](=O)[O-])CC1,inactive,–,–
CC1(C)CC2CC(C)(CN2S(=O)(=O)c2ccc(C(=O)Nc3ccc(Cl)c(S(=O)(=O)N4CCOCC4)c3)cc2)C1 (centres undefined),5.8 µM (active),–,–
CC(Oc1cccc(Cl)c1)C(=O)Nc1ccccc1N1CCCCC1 (centres undefined),inactive,7.85,–
O=C(Nc1cccc(F)c1)c1ccccc1,inactive,-17.1,–
O=C(NNC(=O)c1ccc(Br)s1)NC1CCCCC1,inactive,8.62,–

Structure (SMILES),Potency,cell number change [%],outcome
Cc1cccc(CSCCNC(=O)CSCc2ccc([N+](=O)[O-])cc2)c1,14.6 µM (active),-21.3,–
Cc1ccc(C(CNC(=O)Nc2cccc(C)c2)N2CCN(C)CC2)cc1 (centres undefined),inactive,-5.52,–
COc1ccc(-c2csc3nc(C(C)(C)C)oc(=O)c23)cc1OC,inactive,0.241,–
Cc1sc2nc(CN3CCOCC3)[nH]c(=O)c2c1-c1ccccc1,inactive,-18.1,–
Cc1ccc(S(=O)(=O)CCN2CCN(c3ccccc3)CC2)cc1,inactive,-10.3,–
CCOC(=O)N1CCN(S(=O)(=O)N2CCCC(C(=O)NCCc3ccc(OCC)c(OCC)c3)C2)CC1 (centres undefined),4.61 µM (active),–,–
CCN(CC)C(=O)CSc1nc(-c2cccs2)cc(-c2cccs2)c1C#N,14.6 µM (active),-14,–
O=C(NN=C1CCCC1)c1ccccc1[N+](=O)[O-],inactive,7.42,–
COc1ccc(CNC(=O)C2CCCN(S(=O)(=O)c3cnc[nH]3)C2)cc1 (centres undefined),8.2 µM (active),-8.84,–
CC(C)(C)c1ccc(-n2ncc3c2CCCC3NC(=O)CCn2cncn2)cc1 (centres undefined),3.66 µM (active),-29.9,–
O=C1Cc2ccccc2C(=O)N1c1cccc(Cl)c1,inactive,10.3,–
Cc1ccccc1NC(=O)/C=C/c1ccc([N+](=O)[O-])s1,9.2 µM (active),-29.7,–
CSCC[C@H](NC(=O)Nc1cccc(C(F)(F)F)c1)C(=O)O,14.6 µM (active),-1.65,–
O=C(Cc1csc(NC(=O)Nc2ccc(Cl)cc2)n1)NC1CCCC1,–,–,inactive [at 0.0737 µM]
CCc1ccc(-c2cc(C)no2)cc1S(=O)(=O)Nc1ccccn1,inactive,-19.5,–
Cc1ccc(NS(=O)(=O)c2ccc(-c3ccc(=O)[nH]n3)o2)c(C)c1,inactive,3.54,–
COC(=O)c1cc(OC)c(OC)c(OC)c1NC(=O)c1ccc(S(=O)(=O)N(C)C)cc1,inactive,-4.59,–
Cc1c(OCC(=O)NCCCN2CCOCC2)ccc2c3c(c(=O)oc12)CCC3,inactive,-21.2,–
Cc1ccc[n+](CC(=O)N2CCCc3ccccc32)c1,inactive,-16.8,–
CCOc1cc(/C=N\NC(=O)OC)ccc1OC(=O)c1ccco1,inactive,10.8,–
CC(C)N(C(=O)c1ccc2nc(-c3ccccc3)c(-c3ccccc3)nc2c1)C(C)C,1.64 µM (active),-9.21,–
